Inconclusive results are not listed. Unmarked numbers belong to inactive results. Active and inactive are the calls of the source. The call rests on the fitted dose curve; in most records, active means well fitted cell-killing curve with a large enough effect; inconclusive means small, poorly fitted or top-dose-only effect, or effect the other way; inactive means flat fitted curve, though single readings scatter.
On the % scale 0 is the no-effect control and ±100 the full control effect; potency means the concentration at half of the fitted maximal effect.

The subject of one assay is CASKI. Put plainly: Primary qHTS to identify gynecologic anti-cancer compounds using libraries of approved drugs and bioactive compounds (AID 1345084). Further: nearly all actives have a fitted effect of over 55% in size. Particulars: Gynecologic cancer cell panel viability, ATPlite luminescence, 48 h; series mostly up to 57.5 µM; activity change, negative = cytotoxicity: at the top concentration. An outline of the steps: (§1)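 48 h compound exposure at 37 C, 5% CO2; five-point qHTS. ATPlite luminescence readout of cell ATP.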
As for `CC(=O)Nc1nc(C)c(-c2ccc(Cl)c(S(=O)(=O)NCCO)c2)s1`, the Potency is 12.6 µM (active). On to `N#CCNC(=O)c1ccc(-c2ccnc(Nc3ccc(N4CCOCC4)cc3)n2)cc1`, for which the “activity change, negative = cytotoxicity” value is -8.76%. For `O=C(Nc1cc(C(F)(F)F)cc(C(F)(F)F)c1)c1cc(Cl)ccc1O`, the Potency is 3.55 µM (active).

Take `Cn1cc(-c2ccncc2)c(-c2ccc(OCc3ccc4ccccc4n3)cc2)n1`: the “activity change, negative = cytotoxicity” value was 5.16%. On the same count and under the same terms, for `Cc1cc(Nc2cc(CN3CCOCC3)c3nc(C)c(Cc4ccc(Cl)cc4F)n3n2)n[nH]1` the value was -3.18%; for `O=C(Cc1ccc(-c2ccc(OCCN3CCOCC3)cc2)cn1)NCc1ccccc1`, -35.4%.

Another assay deals with Es-2. Described as above. Particulars: Gynecologic cancer cell panel viability, ATPlite luminescence, 48 h; series mostly up to 57.5 µM; activity change, negative = cytotoxicity: at the top concentration. An outline of the steps:
as §1
For orientation: ATP-based viability assays read luminescence as a measure of living cells.
Regarding `C=CC(=O)Nc1cc2c(Nc3ccc(F)c(Cl)c3)ncnc2cc1OCCCN1CCOCC1`, the “activity change, negative = cytotoxicity” value is 7.07%. On the same count and under the same terms, for `COC(=O)c1ccc2c(C(=Nc3ccc(N(C)C(=O)CN4CCN(C)CC4)cc3)c3ccccc3)c(O)[nH]c2c1` the value was 5.96%. `Cc1ccc(C(=O)Nc2ccc(CN3CCN(C)CC3)c(C(F)(F)F)c2)cc1C#Cc1cnc2cccnn12`: the Potency was 8.91 µM (active).

Take `O=C(Nc1ncc(-c2cc(C(F)F)nn2-c2c(Cl)cccc2Cl)s1)C1CC1`: the Potency was 3.16 µM (active).

Take `CCNC(=O)Nc1ccc2ncc(Nc3ccc(C)cc3)nc2n1`: the “activity change, negative = cytotoxicity” value is -3.09%. Consider `Nc1ncnc2c1c(-c1cnc3[nH]ccc3c1)nn2C1CCCC1`, for which the Potency is 10 µM (active).

As for `COC(=O)C1=C(C)NC(C)=C(C(=O)OCCN2CCN(C(c3ccccc3)c3ccccc3)CC2)C1c1cccc([N+](=O)[O-])c1` (centres undefined), the “activity change, negative = cytotoxicity” value was -19%. Regarding `CC1(O)CC(c2nc(-c3ccc4ccc(-c5ccccc5)nc4c3)c3c(N)nccn23)C1` (centres undefined), the “activity change, negative = cytotoxicity” value is 5.93%.

`Cc1cn(-c2cc(NC(=O)c3ccc(C)c(Nc4nccc(-c5cccnc5)n4)c3)cc(C(F)(F)F)c2)cn1`: the “activity change, negative = cytotoxicity” value is -25.4%. The same measure, in the same setting: the figure for `O=C(c1ccc(Nc2nccc(-c3cc4ccccc4s3)n2)cc1)N1CCC(N2CCCC2)CC1` is -0.726%; for `CC(=O)c1c(C)c2cnc(Nc3ccc(N4CCNCC4)cn3)nc2n(C2CCCC2)c1=O` it is 0.0946% [at 6.55 µM]. On to `Cc1cc(C(=O)N2CCN(c3cccc(Cl)c3)CC2)n(-c2ccccc2)n1`, for which the Potency was 11.2 µM (active). Still for that read-out and setting: the figure for `O=C(Nc1cc(C(F)(F)F)cc(C(F)(F)F)c1)c1cc(Cl)ccc1O` is 5.01 µM (active). With `Cn1cc(-c2ccncc2)c(-c2ccc(OCc3ccc4ccccc4n3)cc2)n1`, the “activity change, negative = cytotoxicity” value was -2.79%. On to `COC(=O)Nc1ccc(-c2nc(N3CCOCC3)c3cnn(C4CCN(Cc5cccnc5)CC4)c3n2)cc1`, for which the Potency is 4.47 µM (active). The same measure, in the same setting: for `Cc1cc(Nc2nc(N[C@@H](C)c3ccc(F)cc3)c(C#N)cc2F)n[nH]1` the value was 14.1 µM (active). On to `COC(=O)Nc1nc2ccc(C(=O)c3ccc(F)cc3)cc2[nH]1`, for which the Potency is 8.91 µM (active).

Turning to `O=C(Cc1ccc(-c2ccc(OCCN3CCOCC3)cc2)cn1)NCc1ccccc1`, the Potency is 1.58 µM (active).

For the compound `Nc1ncnc2c1c(-c1cccc(OCc3ccccc3)c1)cn2C1CC(CN2CCCC2)C1` (centres undefined), the “activity change, negative = cytotoxicity” value was 2.05%.

The subject of a further assay is HeLa. The description is as above. The following applies: Gynecologic cancer cell panel viability, ATPlite luminescence, 48 h; series mostly up to 57.5 µM; activity change, negative = cytotoxicity: at the top concentration. An outline of the steps:
as §1
As for `C=CC(=O)Nc1cc2c(Nc3ccc(F)c(Cl)c3)ncnc2cc1OCCCN1CCOCC1`, the “activity change, negative = cytotoxicity” value was -3.94%. `Cc1ccc(C(=O)Nc2ccc(CN3CCN(C)CC3)c(C(F)(F)F)c2)cc1C#Cc1cnc2cccnn12`: the Potency is 11.2 µM (active). The same measure, in the same setting: for `O=C(Nc1ncc(-c2cc(C(F)F)nn2-c2c(Cl)cccc2Cl)s1)C1CC1` the value was 2.51 µM (active). On to `CCNC(=O)Nc1ccc2ncc(Nc3ccc(C)cc3)nc2n1`, for which the “activity change, negative = cytotoxicity” value was 7.34%.

Take `Nc1ncnc2c1c(-c1cnc3[nH]ccc3c1)nn2C1CCCC1`: the Potency was 10 µM (active). `COC(=O)C1=C(C)NC(C)=C(C(=O)OCCN2CCN(C(c3ccccc3)c3ccccc3)CC2)C1c1cccc([N+](=O)[O-])c1` (centres undefined): the “activity change, negative = cytotoxicity” value was -21.1%. On to `COc1ccc(C(=O)CC2(O)C(=O)Nc3c(Cl)ccc(Cl)c32)cc1` (centres undefined), for which the Potency is 14.1 µM (active). Consider `CC(=O)Nc1sc2c(c1-c1nc3ccccc3s1)CNC2`, for which the “activity change, negative = cytotoxicity” value was -23.6%. The same measure, in the same setting: for `Cc1cn(-c2cc(NC(=O)c3ccc(C)c(Nc4nccc(-c5cccnc5)n4)c3)cc(C(F)(F)F)c2)cn1` the value was -1.67%.

Consider `Nc1nc(Nc2ccc(S(N)(=O)=O)cc2)nn1C(=O)c1c(F)cccc1F`, for which the Potency was 22.4 µM (active). Turning to `Fc1cc(-c2cccc3ncc(-c4cnn(C5CCNCC5)c4)nc23)cc(F)c1CN1CCOCC1`, the “activity change, negative = cytotoxicity” value is -26.7%.

As for `O=C(c1ccc(Nc2nccc(-c3cc4ccccc4s3)n2)cc1)N1CCC(N2CCCC2)CC1`, the “activity change, negative = cytotoxicity” value is -4.44%. With `CC(=O)c1c(C)c2cnc(Nc3ccc(N4CCNCC4)cn3)nc2n(C2CCCC2)c1=O`, the activity change, negative = cytotoxicity is -1.33% [at 6.55 µM]. The same measure, in the same setting: the figure for `OCc1ccc(-c2ccc(-c3ccc(CO)s3)o2)s1` is -14.9% [at 25.3 µM]. On to `Cc1cc(C(=O)N2CCN(c3cccc(Cl)c3)CC2)n(-c2ccccc2)n1`, for which the Potency is 8.91 µM (active). Turning to `N#CCNC(=O)c1ccc(-c2ccnc(Nc3ccc(N4CCOCC4)cc3)n2)cc1`, the “activity change, negative = cytotoxicity” value was -28%. Consider `O=C(Nc1cc(C(F)(F)F)cc(C(F)(F)F)c1)c1cc(Cl)ccc1O`, for which the Potency was 2.24 µM (active). Still for that read-out and setting: for `CS(=O)(=O)N1CCN(Cc2cc3nc(-c4cccc5[nH]ncc45)nc(N4CCOCC4)c3s2)CC1` the value was 3.55 µM (active). `Cn1cc(-c2ccncc2)c(-c2ccc(OCc3ccc4ccccc4n3)cc2)n1`: the “activity change, negative = cytotoxicity” value is -6.81%.

Regarding `COC(=O)Nc1ccc(-c2nc(N3CCOCC3)c3cnn(C4CCN(Cc5cccnc5)CC4)c3n2)cc1`, the Potency is 25.1 µM (active). For `Cc1cc(Nc2cc(CN3CCOCC3)c3nc(C)c(Cc4ccc(Cl)cc4F)n3n2)n[nH]1`, the Potency was 14.1 µM (active). Same read-out and setting: for `Cc1cc(Nc2nc(N[C@@H](C)c3ccc(F)cc3)c(C#N)cc2F)n[nH]1` the value was 5.62 µM (active); for `COC(=O)Nc1nc2ccc(C(=O)c3ccc(F)cc3)cc2[nH]1`, 3.98 µM (active).

Regarding `O=C(Cc1ccc(-c2ccc(OCCN3CCOCC3)cc2)cn1)NCc1ccccc1`, the Potency was 1.58 µM (active).
